Screens: PubChem, The Scripps Research Institute Molecular Screening Center
Shown are actives, neighbours in structure and some others; about 2.3% of the full set was active somewhere.
CHO-K1 Ca ag – M1 agonist counterscreen hit in parental CHO-K1 cells; Fluo-8 calcium fluorescence; scaled to maximal ATP response, vehicle zero; activation, % at 3 µM; 360,000 compounds, 0.48% hits; AID 602248; in the data active = activation above about 15%;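 also: untransfected CHO-K1 host cells lacking M1 receptor as counterscreen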
CHRM1 PAM – potentiates human M1 receptor response to acetylcholine; activation, % at 3 µM; CHO-K1 hM1, Fluo-8 calcium fluorescence, ACh EC20; 0% = ACh EC20, 100% = maximal ACh; 360,000 compounds, 0.088% hits; in the data active = activation above about 19%, passing the limit was not always enough
Target sequence (P11229 whole entry, looked up): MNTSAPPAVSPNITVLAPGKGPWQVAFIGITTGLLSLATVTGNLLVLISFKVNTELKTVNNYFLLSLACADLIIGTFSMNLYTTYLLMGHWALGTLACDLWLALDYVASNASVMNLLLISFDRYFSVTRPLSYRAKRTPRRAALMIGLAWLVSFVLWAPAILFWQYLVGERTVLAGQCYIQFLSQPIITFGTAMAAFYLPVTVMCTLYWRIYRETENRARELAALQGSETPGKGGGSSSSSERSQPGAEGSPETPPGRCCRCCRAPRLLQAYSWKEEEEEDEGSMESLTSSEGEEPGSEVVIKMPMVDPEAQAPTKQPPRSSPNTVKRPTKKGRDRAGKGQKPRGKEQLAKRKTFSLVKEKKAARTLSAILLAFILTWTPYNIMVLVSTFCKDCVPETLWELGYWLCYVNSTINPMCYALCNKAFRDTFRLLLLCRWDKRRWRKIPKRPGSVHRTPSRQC
CHO-K1 Ca antag – counter-screen for M1 antagonists: effect in parental CHO-K1 cells. ATP-induced calcium, Fluo-8 fluorescence. inhibition, % at 3 µM. 360,000 compounds, 0.6% hits;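 active = inhibition above a per-plate cutoff, the plate's mean sample inhibition plus 3 SD, cut at about 24% in these data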
CHO-K1 Ca PAM – M1 PAM counterscreen hit in parental CHO-K1 cells; AID 602247; activation, % at 3 µM; ATP EC20, Fluo-8 calcium fluorescence; 0% at ATP EC20, 100% at ATP max; 360,000 compounds, 0.02% hits;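 active = activation above the run cutoff, the mean activation of all test compounds plus 3 SD, cut at about 40% in these data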;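 also: peak over basal fluorescence ratio in a 140 s read after ATP addition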
M1 antag – human CHRM1 antagonism; P11229; CHO-K1 hM1, Fluo-8 calcium fluorescence, ACh EC80 antagonist; inhibition, % at 3 µM; 360,000 compounds, 1.3% hits; AID 588852;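 active = percent inhibition above its own plate's cutoff, namely the mean of that plate's compound wells plus 3 SD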;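 also: peak over basal fluorescence ratio during 140 s after agonist addition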
M1 ag – agonists of human M1 muscarinic receptor; P11229; CHO-K1 hM1, Fluo-8 calcium fluorescence, agonist mode; 0% DMSO, 100% acetylcholine EC100; activation, % at 3 µM; 360,000 compounds, 0.33% hits;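 active = activation above the run's mean compound activation plus 3 SD, cut at about 16% in these data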;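 also: peak over basal fluorescence ratio within a 140 s kinetic read after compound addition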
Each line names hits and unclear results; the compound was inactive in the other large screens.

Cc1cc(NC(=O)CSc2nnc(-c3cccc(Cl)c3)o2)no1	none
COc1ccccc1NC(=O)Cn1nnc(-c2ccccc2NS(=O)(=O)c2ccccc2)n1	CHO-K1 Ca antag 28
CN(C)CCCN(C(=O)c1ccc2ccccc2c1)c1nc2cc3c(cc2s1)OCO3	none
Cc1ccc(NC(=O)C(C)N2CCc3ccccc3C2)cc1 (centres undefined)	none
O=C1C(=O)N(CCCc2ccccc2)c2ccccc21	M1 ag 18.3
Cc1ccccc1C(=O)Nc1cc(S(=O)(=O)N2CCOCC2)ccc1N1CCN(C)CC1	none
Cc1ccc(-c2c(C(=O)N/N=C/c3ccoc3)nnn2-c2nonc2N)cc1	none
COC(=O)C(Cc1ccc(OC(=O)c2ccc(Cl)cc2)cc1)N1Cc2ccccc2C1=O (centres undefined)	CHO-K1 Ca antag 33.8, M1 antag 20.9
Cc1nc(C(F)(F)F)ccc1C(=O)N1CCC(C)(C(=O)NS(=O)(=O)C2CC2)C1 (centres undefined)	none
COc1cc(C(=O)NNC(=S)NC(=O)c2ccccc2C)cc(OC)c1OC	CHO-K1 Ca ag 24
COc1ccc2c(c1)C=C(CN1CCN(C3CCCC3)C(CCO)C1)CO2 (centres undefined)	M1 antag 95
Cc1[nH]nc(SCC(=O)NC(C)c2ccccc2)c1[N+](=O)[O-] (centres undefined)	CHO-K1 Ca antag 25
COCCNc1nc(NCc2ccccc2F)c2sccc2n1	none
OCCC1CN(Cc2c(F)cccc2Cl)CCN1C1CCCC1 (centres undefined)	M1 antag 57
NCc1csc(Nc2ccc(C(=O)c3ccccc3)cc2)n1	none
CCOC(=O)C(C(=O)Cc1ccccc1)c1ccccc1 (centres undefined)	none
Cc1ccc(OCC(=O)NCCNC(=O)c2ccco2)cc1C	none
Cc1ccc(CC(=O)Nc2nnc(-c3ccc(F)cc3)o2)c(C)c1	none
COc1ccc(S(=O)(=O)N2CCOCC2)cc1NC(=O)c1ccc(S(=O)(=O)N2CCCCC2)cc1	none
Cc1c(C(=O)N2CCCC2)sc(NC(=O)c2ccc(Cl)cc2)c1C#N	CHO-K1 Ca antag 24
COc1ccc(Nc2nc(N)nc(CSC(=S)N3CCCCC3)n2)cc1	none
CC1=Nc2ccccc2/C1=C/c1sc(=N)n(-c2nccs2)c1O	CHO-K1 Ca antag 25, M1 antag 34
Nc1c([N+](=O)[O-])c(=O)sc2ccccc12	CHO-K1 Ca ag 15
CC1CCN(S(=O)(=O)c2c[nH]c(=O)[nH]c2=O)CC1	none
COc1ccc(S(=O)(=O)N2CCOCC2)cc1NC(=O)c1ccc(Cl)cc1	M1 antag 29
CCCN1CCN(C(=O)c2ccc(-c3ccc([N+](=O)[O-])cc3)o2)CC1	none
Cc1nn(-c2ccccc2)c(C)c1C(=O)OC(C)C(=O)NC1CCCCC1C (centres undefined)	M1 antag 29.6
CCOC(=O)C1CCCN(C2CC(=O)N(c3cccc(C(F)(F)F)c3)C2=O)C1 (centres undefined)	M1 antag 40, M1 ag 65
COC(=O)[C@@H](Cc1c[nH]c2ccccc12)NC(=O)c1ccc2c(c1)OCO2	CHO-K1 Ca ag 22.9
CCCN(CC#CC(O)(c1ccccc1)c1cccnc1)CCC (centres undefined)	none
CN(CCCCCCCCC(=O)/C=N/O)Cc1ccccc1	M1 antag 68.7
CC(=O)N1CCc2cc(S(=O)(=O)CCC(=O)N(C)c3cc(C)ccc3C)ccc21	none
COc1cc(/C=C2\SC(=S)N(NC(=O)c3cccnc3)C2=O)ccc1O	M1 antag 27
COc1ccc(C(C(=O)NCC2CCCO2)N(C(=O)CNC(=O)c2cccs2)c2ccccc2)cc1OC (centres undefined)	CHO-K1 Ca antag 24
O=S(=O)(c1ccc(F)c(F)c1F)N1CCN(c2ncnc3sccc23)CC1	none
Cn1c(=O)[nH]c(=O)c2c1nc(N1CCOCC1)n2CCCSc1ncccn1	CHO-K1 Ca ag 15.6
CCOC(=O)C1CCCN(CC(O)COc2ccc(OC)cc2C(C)(C)C)C1 (centres undefined)	M1 antag 32, M1 ag 60
CCCCN1CCCCC1C(=O)Nc1c(C)cc(C)cc1C (centres undefined)	CHO-K1 Ca antag 30.5
COc1ccc2ccc(=O)oc2c1CC(=O)C(C)C	none
O=C(NCc1ccc(Cl)cc1)C1CCN(S(=O)(=O)c2ccc(N3CCCC3=O)cc2)CC1	M1 antag 33
COc1ccc(OC)c(NS(=O)(=O)c2cccc3cccnc23)c1	none
COc1ccc2c(c1)c(=O)c(C(=O)c1ccccc1)cn2Cc1ccccc1	none
CCOc1ccc(-c2nc(CSCC(=O)N3CCN(c4cccc(OC)c4)CC3)c(C)o2)cc1	M1 antag 35
OC(CN1CCOCC1)Cn1c(-c2cccc(Cl)c2)nc2ccccc21 (centres undefined)	CHO-K1 Ca antag 28
COc1ccc2[nH]c(=O)c(CN(Cc3cccs3)S(=O)(=O)c3c(C)ccc4nsnc34)cc2c1	M1 antag 45
CC(Sc1nnc(C(C)Oc2ccc(F)cc2)o1)C(=O)NCc1ccc2c(c1)OCO2 (centres undefined)	none
C=CCNC(=O)N1CCc2[nH]c3ccc(F)cc3c2C1	M1 ag 24.5
CCN(CC)CCNC(=O)CCc1c(C)nc2c(c(C)nn2-c2ccc(C)cc2)c1C	none
CCOC(=O)Cc1csc(NC(=O)CSc2ncnc3c2cnn3-c2ccccc2Cl)n1	M1 antag 28
CCn1c(CC(=O)Nc2ccc(C)cc2)nnc1SCC(=O)N1CCOCC1	none
O=C(CSc1nc2ccccc2o1)Nc1ccc(N2CCOCC2)c(Cl)c1	CHO-K1 Ca antag 28
O=C(CN1CCN(CCOCCO)CC1)N1c2ccccc2Sc2ccc(Cl)cc21	M1 antag 93
Cc1ccc(S(=O)(=O)N2CCN(C(=O)NCc3ccc(C(=O)O)cc3)CC2)cc1	none
O=C(N/N=C/c1cc(Cl)cc(Cl)c1O)c1ccncc1	CHO-K1 Ca ag 15
COc1ccc(Cl)cc1NC(=O)CN(C)CC(=O)Nc1c(C)n(C)n(-c2ccccc2)c1=O	none
COc1ccc(N2CCN(CCCn3ccc(NC(=O)OCc4ccccc4)nc3=O)CC2)cc1	none
C[C@H](CO)N1C[C@H](C)[C@@H](CN(C)C(=O)Nc2ccccc2)Oc2c(NS(=O)(=O)c3ccccc3)cccc2C1=O	none
O=Nc1c(O)n(Cc2ccc(Cl)cc2)c2ccccc12	CHRM1 PAM 22, M1 ag 18
COc1cccc(N2CCN(c3ccc4nnc(CCC(=O)Nc5ccc(C)cn5)n4n3)CC2)c1	none
Cc1ccc(-n2c(Cc3cccs3)nnc2SCC(=O)Nc2ccc(S(N)(=O)=O)cc2)cc1	CHO-K1 Ca antag 25.1
COCCNC(=O)c1cc2c(=O)[nH]c3ccccc3c2s1	none
NC(=O)c1ccsc1NC(=O)COC(=O)c1ccc(Cl)cc1	none
CC(C(=O)Nc1ccc(F)c(F)c1F)N(C)Cc1cccs1 (centres undefined)	none
CN1CCC=C(C(=O)N2c3ccccc3Sc3ccc(Cl)cc32)C1	M1 antag 101
CCOc1ccc(-c2c(C(=O)N/N=C/c3c[nH]c4ccccc34)nnn2-c2nonc2N)cc1	CHO-K1 Ca antag 24.8
CCN(CC)CC(=O)N1c2ccccc2Sc2ccccc21	M1 antag 101
Cc1ccc(CC(=O)N(C)CC(=O)Nc2ccc(N3CCOCC3)cc2)cc1C	CHO-K1 Ca antag 25
